From PubChem BioAssay
Calls of active or inactive are those of the source. How the calls were made is not given here.

target: Pantothenate synthetase (Mycobacterium tuberculosis (strain ATCC 25618 / H37Rv)) (UniProt P9WIL5); test: Coupled enzyme confirmation of inhibitors against recombinant Mtb PanC (AID 375); settings: coupled enzyme assay; at 10 µM, active compounds read high;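 further: 0% = full reaction with vehicle and 100% = no enzyme background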
Sequence (P9WIL5 whole entry, looked up): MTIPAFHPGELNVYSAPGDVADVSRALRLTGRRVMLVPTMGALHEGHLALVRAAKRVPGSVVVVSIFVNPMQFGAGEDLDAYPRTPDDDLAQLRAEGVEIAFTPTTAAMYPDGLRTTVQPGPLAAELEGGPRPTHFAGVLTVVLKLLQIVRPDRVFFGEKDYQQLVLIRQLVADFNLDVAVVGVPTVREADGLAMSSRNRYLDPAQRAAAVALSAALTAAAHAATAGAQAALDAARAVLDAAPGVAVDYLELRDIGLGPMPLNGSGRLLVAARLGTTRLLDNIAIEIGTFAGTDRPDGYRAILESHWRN

Row | SMILES | inhibition
1 | O=S(=O)(Nc1ncccn1)c1ccc(Nc2ncnc3ccccc23)cc1 | 6% (inactive)
2 | CCOC(=O)c1ccc(-n2c(=O)[nH]c3ccccc3c2=O)cc1 | 2% (inactive)
3 | Cc1c(C(=O)NC2CCCc3ccccc32)oc2ccc(S(=O)(=O)N3CCOCC3)cc12 (configuration not stated) | 6% (inactive)
4 | O=C(Oc1cc2oc(=O)c3c(c2cc1Cl)CCCC3)c1ccco1 | 0% (inactive)
5 | COc1cccc(C(=O)Nc2ccc(C)cc2)c1 | 1% (inactive)
6 | COc1cccc(C2CC(c3ccc(C)cc3)Nc3nc(N)nn32)c1 (configuration not stated) | 0% (inactive)
7 | CCC(=O)c1cc(F)c(N2CCN(C(=O)c3ccco3)CC2)cc1C | 7% (inactive)
8 | Nc1nnc(Cc2ccc(Cl)cc2)s1 | 4% (inactive)
9 | CN(C(=O)C(Cl)Cl)c1ccc(OC(=O)c2ccco2)cc1 | 7% (inactive)
10 | N#Cc1ccccc1Cn1c(=O)n(Cc2ccc(C(=O)NCc3ccco3)cc2)c(=O)c2sccc21 | 9% (inactive)
11 | CCSC1=C(C#N)C(c2cccc(OC)c2)CC(=O)N1 (configuration not stated) | 6% (inactive)
12 | CC(Sc1nc(-c2ccccc2)cc(C(F)(F)F)n1)C(=O)N1CCC(C(N)=O)CC1 (configuration not stated) | 0% (inactive)
13 | CC(=O)NC1CC2CCCC(C1)N2CC(=O)Nc1ccccc1 (configuration not stated) | 3% (inactive)
14 | COc1cc(C2c3c(n[nH]c3C)C(=O)N2c2ccc(C)cc2)ccc1O (configuration not stated) | 0% (inactive)
15 | CN(CC(=O)N1CCCCC1)S(=O)(=O)c1cccc2cccnc12 | 0% (inactive)
16 | O=C1CCCCCC1C1(O)C(=O)Nc2ccccc21 (configuration not stated) | 7% (inactive)
17 | COc1cc(/C=N/n2c(C)nnc2C)cc(OC)c1OC | 4% (inactive)
